In PubChem BioAssay (NCI):
Compounds without any hit were thinned out: in the full panel of roughly 83,000, 20% have a hit.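 Method: cells in 96-well plates; compound added at one concentration; 48 h incubation; percent growth measured; values under 10 scored active.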 Values without a mark were called inactive. Active and inactive are the calls of the source.

Tests used:
Assay in all cases: NCI-60 one-dose screen, 48 h (100 = growth as untreated, 0 = no growth, -100 = all killed)
Details in all cases: 10 µM unless noted
[1] = test system: NCI-H23 lung
[2] = test system: NCI-H226 lung
[3] = test system: NCI-H322M lung
[4] = test system: HOP-62 NSCLC
[5] = test system: NCI-H460 lung
[6] = test system: HOP-92 NSCLC
[7] = test system: NCI-H522 lung
[8] = test system: A549/ATCC NSCLC
[9] = test system: 786-0 renal
[10] = test system: COLO 205 colon
[11] = test system: DU-145 prostate
[12] = test system: K-562 leukemia
[13] = test system: MALME-3M melanoma
[14] = test system: MDA-MB-231 breast
[15] = test system: RXF 393 renal
[16] = test system: SF-268 CNS
[17] = test system: SF-295 CNS
[18] = test system: SF-539 CNS
[19] = test system: UACC-257 melanoma
[20] = test system: M14 melanoma

`CCCC(=O)Oc1ccc(/C(=C(\C)c2ccccc2)c2ccc(OCCN(CC)CC)cc2)cc1` gave a growth [1] of 87.6%, a growth [2] of 99.3% and a growth [3] of 83.3%. The growth [4] was 92.9%, the growth [5] was 69.8% and the growth [6] was 57.7%. It also gave a growth [7] of 72.1%, a growth [8] of 67.2% and a growth [9] of 71%. The growth [10] was 51%, the growth [11] was 102% and the growth [12] was 16%. For the same molecule, the growth [13] was 70.3%, the growth [14] was 92.6% and the growth [15] was 61.1%. For the same molecule, the growth [16] was 77.2%, the growth [17] was 91.4% and the growth [18] was 60.4%. It also gave a growth [19] of 67.6% and a growth [20] of 40.7%.
Molecule `CN1C(=O)N(C)C2C1NN=c1s/c(=C\C=C\c3ccccc3)c(=O)n12` (stereo not given) has a growth [1] of 64.3%, a growth [2] of 61.9% and a growth [3] of 68.4%. For the same molecule, the growth [4] was 67.3%, the growth [5] was 23.3% and the growth [6] was 63.9%. For the same molecule, the growth [7] was 38.7%, the growth [8] was 52.7% and the growth [9] was 71.3%. The growth [10] was 42.1%, the growth [11] was 69.3% and the growth [12] was 20.6%. The growth [13] was 62.6%, the growth [14] was 65% and the growth [15] was 77.7%. The growth [16] was 67.2%, the growth [17] was 45.7% and the growth [18] was 54.8%. For the same molecule, the growth [19] was 73.4% and the growth [20] was 41.5%.
With `COc1ccc(-c2ccc(C)n2-c2ccc(-c3nc4ccccc4s3)cc2)cc1` the growth [1] was 81.4%, the growth [2] was 85.2% and the growth [3] was 98.2%. For the same molecule, the growth [4] was 87.6%, the growth [5] was 88.8% and the growth [6] was 86.2%. For the same molecule, the growth [7] was 89.4%, the growth [8] was 85.6% and the growth [9] was 100%. For the same molecule, the growth [10] was 94%, the growth [11] was 104% and the growth [12] was 91.6%. For the same molecule, the growth [13] was 108%, the growth [14] was 68.4% and the growth [15] was 94.7%. The growth [16] was 96%, the growth [17] was 86.5% and the growth [18] was 99.3%. For the same molecule, the growth [19] was 109% and the growth [20] was 103%.
`Fc1ccc(Nc2ncnc3ccc(-c4cnc5[nH]ccc5c4)cc23)cc1Cl` was tested, and the growth [1] was 36.1%, the growth [2] was 4.94% (active) and the growth [3] was 19.2%. The growth [4] was 29.1%, the growth [5] was -58.9% (active) and the growth [6] was -5.43% (active). The growth [7] was -33.3% (active), the growth [8] was -50.1% (active) and the growth [9] was -44.1% (active). For the same molecule, the growth [10] was 11%, the growth [11] was 40.4% and the growth [12] was 4.25% (active). For the same molecule, the growth [13] was 2.95% (active), the growth [14] was -16.9% (active) and the growth [15] was -27.3% (active). The growth [16] was 32.8%, the growth [17] was -32.2% (active) and the growth [18] was -73.2% (active). It also gave a growth [19] of 39.2% and a growth [20] of 42.7%.
`C=C1CCC2C(C)(CO)C(O)CCC2(C)C1C/C=C1/C(=O)OCC1O/C=C/c1ccccc1` (stereo not given) was tested, and the growth [1] was 87.7%, the growth [2] was 83.7% and the growth [3] was 94.7%. For the same molecule, the growth [4] was 104%, the growth [5] was 75.2% and the growth [6] was 76.1%. The growth [7] was 60.3%, the growth [8] was 71.8% and the growth [9] was 93.1%. It also gave a growth [10] of 101%, a growth [11] of 82.8% and a growth [12] of 22.9%. The growth [13] was 105%, the growth [14] was 95.6% and the growth [15] was 81.2%. The growth [16] was 96.7%, the growth [17] was 92.7% and the growth [18] was 96.9%. It also gave a growth [19] of 83.6% and a growth [20] of 86.1%.
`COc1ccc(-c2nc(/C=C3/C(=O)Nc4ccc(F)cc43)c3ccccn23)cc1` showed a growth [1] of 97.8%, a growth [2] of 114% and a growth [3] of 126%. For the same molecule, the growth [4] was 108%, the growth [5] was 94.8% and the growth [6] was 92.3%. It also gave a growth [7] of 104%, a growth [8] of 99.4% and a growth [9] of 98.8%. It also gave a growth [10] of 97.3%, a growth [11] of 102% and a growth [12] of 87.2%. For the same molecule, the growth [13] was 130%, the growth [14] was 89.2% and the growth [15] was 112%. The growth [16] was 107%, the growth [17] was 140% and the growth [18] was 117%. For the same molecule, the growth [19] was 102% and the growth [20] was 106%.
In the case of `C/C=C(\C)C(C(=O)NC1CCCCC1)N(C(=O)C1CCc2cc(F)ccc2O1)c1ccc(Cl)cc1` (stereo not given), the growth [1] is reported as 103%, the growth [2] is reported as 93.7% and the growth [3] is reported as 110%. It also gave a growth [4] of 93.6%, a growth [5] of 104% and a growth [6] of 108%. The growth [7] was 92%, the growth [8] was 96.2% and the growth [9] was 101%. The growth [10] was 106%, the growth [11] was 108% and the growth [12] was 99.7%. The growth [13] was 109%, the growth [14] was 103% and the growth [15] was 109%. It also gave a growth [16] of 97.2%, a growth [17] of 97.5% and a growth [18] of 98.2%. It also gave a growth [19] of 98.8% and a growth [20] of 103%.
For `Cc1cc(C2(c3cc(C)c(O)cc3C)OS(=O)(=O)c3ccccc32)c(C)cc1O`, the growth [1] was 106%, the growth [2] was 106% and the growth [3] was 101%. It also gave a growth [4] of 92.2%, a growth [5] of 108% and a growth [6] of 81.7%. For the same molecule, the growth [7] was 92.2%, the growth [8] was 97.2% and the growth [9] was 109%. For the same molecule, the growth [10] was 111%, the growth [11] was 119% and the growth [12] was 102%. It also gave a growth [13] of 122%, a growth [14] of 100% and a growth [15] of 114%. For the same molecule, the growth [16] was 103%, the growth [17] was 107% and the growth [18] was 105%. It also gave a growth [19] of 87.7% and a growth [20] of 108%.
